Assay outcomes: PubChem, The Scripps Research Institute Molecular Screening Center
Only some compounds are listed: those with a hit (about 2.3% of all), similar ones and a draw of the others.
MBD2 DNA inh = inhibitors of human MBD2 binding to methylated oligonucleotide | inhibition, % at 4.4 µM | hit rate 0.31% among 370,000 | Q9UBB5 | TR-FRET; in the data active = inhibition above about 13%
LEDGF integ inh = blocks HIV-1 LEDGF/p75-dependent DNA integration | inhibition, % at 3.7 µM | hit rate 0.64% among 370,000 | AID 743269 | TR-FRET IN-LEDGF/p75 DNA integration, Eu/Cy5;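 active = inhibition above the screen-wide mean plus 3 SD, cut at about 13% in these data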;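 note: signal is the Cy5 over europium emission ratio at 671 and 618 nm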
PLCg1 inh = blocks human PLC-gamma1 enzyme activity; P19174; purified PLC-gamma1, fluorogenic substrate, fluorescence; inhibition, % at 12.2 µM; hit rate 0.84% among 370,000; in the data active = inhibition above about 9.5%
UHRF1 MBD2 ctr = human UHRF1 methylated DNA binding inhibitors; Q96T88; UHRF1 binding to methylated oligo, TR-FRET; inhibition, % at 4.4 µM; hit rate 0.75% among 370,000; in the data active = inhibition above about 21%;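 note: UHRF1 SRA domain binding a hemimethylated CpG hairpin DNA probe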
PLCb3 inh = blocks human PLC-beta3 enzyme activity; Q01970; hit rate 0.18% among 370,000; inhibition, % at 12.2 µM; Purified PLC-beta3, fluorogenic substrate, fluorescence; AID 720704; in the data active = inhibition above about 11%
Target sequence (Q01970 whole entry, looked up): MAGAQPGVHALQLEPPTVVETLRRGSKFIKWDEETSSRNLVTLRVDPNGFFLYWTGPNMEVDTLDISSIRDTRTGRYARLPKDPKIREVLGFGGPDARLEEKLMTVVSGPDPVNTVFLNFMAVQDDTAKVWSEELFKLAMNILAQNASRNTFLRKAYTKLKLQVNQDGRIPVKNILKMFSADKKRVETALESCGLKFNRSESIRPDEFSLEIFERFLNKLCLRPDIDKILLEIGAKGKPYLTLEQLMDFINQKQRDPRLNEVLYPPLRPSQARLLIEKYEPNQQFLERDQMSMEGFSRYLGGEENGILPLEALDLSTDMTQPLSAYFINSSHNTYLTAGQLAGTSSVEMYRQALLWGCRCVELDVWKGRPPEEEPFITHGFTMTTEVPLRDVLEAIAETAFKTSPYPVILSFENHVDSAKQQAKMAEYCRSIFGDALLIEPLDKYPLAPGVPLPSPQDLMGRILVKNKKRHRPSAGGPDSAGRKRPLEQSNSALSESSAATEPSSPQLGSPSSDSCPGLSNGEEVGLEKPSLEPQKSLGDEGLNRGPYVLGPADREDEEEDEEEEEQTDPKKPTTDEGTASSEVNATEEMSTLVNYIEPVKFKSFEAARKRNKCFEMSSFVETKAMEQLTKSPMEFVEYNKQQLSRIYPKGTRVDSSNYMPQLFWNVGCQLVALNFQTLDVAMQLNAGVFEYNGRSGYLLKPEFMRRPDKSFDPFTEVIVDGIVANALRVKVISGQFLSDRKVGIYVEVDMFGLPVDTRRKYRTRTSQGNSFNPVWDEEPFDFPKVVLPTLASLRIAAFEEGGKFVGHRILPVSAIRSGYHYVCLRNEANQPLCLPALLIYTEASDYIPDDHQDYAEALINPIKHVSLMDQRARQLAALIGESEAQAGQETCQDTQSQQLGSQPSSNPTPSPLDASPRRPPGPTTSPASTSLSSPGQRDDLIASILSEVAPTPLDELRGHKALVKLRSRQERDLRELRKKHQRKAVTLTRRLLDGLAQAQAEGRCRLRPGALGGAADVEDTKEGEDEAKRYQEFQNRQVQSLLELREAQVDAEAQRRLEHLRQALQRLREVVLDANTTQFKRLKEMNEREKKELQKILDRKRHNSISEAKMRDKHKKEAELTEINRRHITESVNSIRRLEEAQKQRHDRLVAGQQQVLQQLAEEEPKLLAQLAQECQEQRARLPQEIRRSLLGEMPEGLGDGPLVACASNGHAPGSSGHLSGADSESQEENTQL
Numbers stand for hits; . = inactive.

SMILES | MBD2 DNA inh | LEDGF integ inh | PLCg1 inh | UHRF1 MBD2 ctr | PLCb3 inh
CC(C)n1c(SCC(=O)NC2CCCCC2)nnc1-c1ccco1 | . | . | . | 43 | .
C/C(Cn1cnc([N+](=O)[O-])n1)=N/NC(=O)COc1ccccc1Cl | . | . | . | 24 | .
Cc1csc(N=Nc2ccc(N(C)C)cc2)[n+]1[O-] | . | . | 11 | . | .
COc1ccc2c(c1)CN1CN(Cc3ccc(F)cc3)S(=O)(=O)CC21 (configuration not stated) | . | . | . | . | .
O=C(Nc1ccccc1F)C1CCN(C(=O)NCc2ccccc2)CC1 | . | . | . | 24 | .
CC(=NCCc1ccccc1)C1=C(O)CCC1=O | . | . | . | 45 | .
Cc1ccc(Cc2c(-c3ccc(C)cc3)nc3ccc(Br)cn23)cc1 | . | . | . | 22 | .
Cn1ccc(/C=N/N=C2/NC(=O)CS2)n1 | . | . | . | 37 | .
Cc1cc(C)n2nc(CC(=O)NCc3ccc(F)cc3)nc2n1 | . | . | . | 99.1 | .
Cc1ccc(OCC(=O)Nc2ccc(S(=O)(=O)N3CCN(C)CC3)cc2)cc1 | . | . | . | 46 | .
Cc1oc(CC(C)C)cc1C(N)=O | . | . | . | 26 | .
c1ccc(C2CCC3(CC2)CCC3NCc2cccs2)cc1 (configuration not stated) | . | . | . | . | .
CCCCNC(=O)C[C@H]1C[C@@]2(C(=O)OC)C(=C[C@H](C(C)C)O[C@@H]2C2CC2)N(Cc2ccco2)C1=O | . | . | . | . | .
CCc1ccc(NC(=O)c2cnc3scc(C)n3c2=O)cc1 | . | . | . | 46 | .
Cc1[nH]c(=O)[nH]c(=O)c1S(=O)(=O)NCCc1ccc(S(N)(=O)=O)cc1 | . | . | . | 21 | .
O=C(CCNC(=O)c1ccccc1)OCN1C(=O)c2ccccc2C1=O | . | . | . | . | .
CC1(C)CC[C@]2(C(=O)O[C@@H]3OC(CO)[C@@H](O)[C@H](O)[C@H]3O)CC[C@]3(C)C(=CCC4[C@@]5(C)CC[C@H](O[C@@H]6OC(C(=O)O)[C@@H](O)[C@H](O)[C@H]6O)C(C)(C)C5CC[C@]43C)[C@@H]2C1 (some centres not stated) | . | 16 | . | . | .
Cc1ccc(Cc2c(-c3ccc(Cl)cc3)nc3ccc(Br)cn23)cc1 | . | . | . | 21 | .
C[C@H]1CCCN1c1cccc2c1S(=O)(=O)N(C1CC1)CCCO2 | . | . | . | . | .
CN(C)CCNC(=O)c1cccc2ccc(-c3ccc(-c4ccccc4)cc3)nc12 | . | . | . | 37.3 | .
O=C(Nc1nc(-c2cc(Cl)sc2Cl)cs1)c1cccs1 | . | . | . | . | .
COC/C=C/C1=CC2=CC(=O)C(C)(OC(=O)c3cnc4ccccc4n3)C(=O)C2=CN1Cc1ccc(OC)cc1 (configuration not stated) | . | . | . | . | .
Cc1cccc(NC(=O)c2ccc(S(=O)(=O)NCc3ccco3)cc2)n1 | . | . | . | 30 | .
O=S1(=O)c2c(cccc2N2CCC[C@H]2CO)O[C@@H]2CCN1C2 | . | . | . | . | .
CCOC(=O)NC(=O)CSc1nc2ccccc2[nH]1 | . | . | . | . | .
SMILES | MBD2 DNA inh | LEDGF integ inh | PLCg1 inh | UHRF1 MBD2 ctr | PLCb3 inh
Fc1ccc(-c2n[nH]c(=S)n2N=Cc2ccc(OCc3ccccc3)cc2)cc1 | . | . | . | . | .
C/C(Cn1cnc([N+](=O)[O-])n1)=N\NC(=O)c1ccccc1O | . | . | . | . | .
O=c1cc(CN2CCOCC2)c2cc(Cl)c(O)cc2o1 | . | . | . | 40 | .
O=C(NCCCNc1ccc(C(F)(F)F)cc1[N+](=O)[O-])c1ccc(Cl)cc1 | . | . | . | 52 | .
COC(=O)c1cc2c(c3c4cc(C)ccc4n(C(=O)c4ccccc4)c13)C(=O)N(Cc1ccccc1)C2 | . | . | . | . | .
Cn1cnnc1SCC(=O)Nc1sc2c(c1C(N)=O)CCC2 | . | . | . | 25.1 | .
CCn1c(NC(=O)C(C)C)c(-c2ccccc2)c(=O)c2ccccc21 | . | . | . | 46.7 | .
O=c1c2c(n3nnnc3n1Cc1ccc(Cl)cc1)-c1ccccc1CC21CCCC1 | . | . | . | . | .
COc1ccc2cc3c(nc2c1)OCC3 | . | . | . | 21 | .
COc1ccc(/C=C/S(=O)(=O)NCCc2ccccc2)c(CNC(=O)OC(C)(C)C)c1 | . | . | . | . | .
O=C(CSc1ccccn1)Nc1ccc(N2CCOCC2)cc1 | . | . | . | 93 | .
COC(=O)[C@]12C[C@H](CC(=O)N3CCC(c4ccccc4)CC3)C(=O)N(Cc3ccco3)C1=C[C@H](C1CCCC1)O[C@@H]2C | . | . | . | . | .
CCN(CC)S(=O)(=O)c1cccc(C(=O)N/N=C/c2ccc(O)c(O)c2O)c1 | . | . | . | . | .
CCCCSCc1[nH]c(=O)[nH]c1C(=O)CCCCC(=O)OCC | . | . | . | . | .
Oc1cccc(C=NCc2ccccc2)c1O | . | 65 | . | . | .
Cc1cc(C)cc(NC(=O)Cc2ccc(NC3=NC4CS(=O)(=O)CC4S3)cc2)c1 (configuration not stated) | . | . | . | . | .
COc1ccc2c(c1)NC(=O)[C@@]2(CCN1C(=O)c2ccccc2C1=O)c1[nH]c2ccccc2c1CCN1C(=O)c2ccccc2C1=O | . | . | . | . | .
CCOC(=O)Cn1cc(CN2C(C(=O)OC)CN(Cc3ccc(Cl)cc3)CCS2(=O)=O)nn1 (configuration not stated) | . | . | . | . | .
CCOc1ccc2ccccc2c1CNCCc1ccc(S(N)(=O)=O)cc1 | . | . | . | 45.1 | .
O=C(CCCC(=O)N1CCc2ccccc21)N1CCc2ccccc21 | . | . | . | . | .
CNc1ccc(Br)cc(C(=O)/C=C/c2cc(OC)ccc2OC)c1=O | . | . | . | . | .
Cc1ccc2nc(-c3ccc(NC(=O)CSc4nnc(-c5cccc(Cl)c5)n4Cc4ccco4)cc3)sc2c1 | . | . | . | . | .
COc1ccc(CCNC(=O)c2cc3ccccn3n2)cc1 | . | . | . | . | .
COc1ccccc1CNC(=O)NCCCN1CCN(c2ccc(F)cc2)CC1 | . | . | . | . | .
O=C(N[C@@H](Cc1c[nH]c2ccccc12)C(=O)O)c1ccc(Cl)cc1 | . | . | . | . | .
Oc1ccc(Br)cc1-c1cc(-c2ccccc2F)[nH]n1 | . | . | . | . | .
O=C(Cn1nnc2ccccc2c1=O)NCCc1ccc(Cl)cc1Cl | . | . | . | 28 | .
Cc1cc(C)n2nc(C(=O)Nc3ccn(Cc4ccccc4C)n3)cc2n1 | . | . | . | 22.9 | .
CC(C)=CCC[C@](C)(O)C1CC[C@]2(C)C1[C@H](O)CC1[C@@]3(C)CC[C@H](O[C@@H]4O[C@H](CO)[C@@H](O)[C@H](O)[C@H]4O[C@@H]4O[C@H](CO)[C@@H](O)[C@H](O)[C@H]4O)C(C)(C)C3CC[C@]12C (some centres not stated) | . | . | . | . | .
